An excerpt weighted towards active compounds, which were near 2.9% of everything screened.
NSD2 inh = NSD2 (human) methyltransferase inhibition; O96028; NSD2 peptide methylation, AlphaScreen, 120 min; inhibition, % at 12.5 µM; actives 0.54% (n = 310,000); AID 743445; in the data active means inhibition above about 50%
PfHsp90 yeast 2 = growth inhibition of yeast expressing Plasmodium Hsp90 | S. cerevisiae expressing PfHsp90, BacTiter-Glo ATP, 48 h; yeast lacking PDR1 and PDR3 efflux regulators | AID 504621 | inhibition, % at 9.4 µM | actives 0.32% (n = 310,000);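 active means every replicate shows inhibition above about 80%, whatever the replicate mean, limit read from the data; inconclusive means mean inhibition reaches the set limit but some replicate falls short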;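 further: 0% = DMSO neutral controls and 100% = 20 µM radicicol positive controls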
TRPM1 prom inh = inhibitors of MITF-driven TRPM1 promoter in melanoma cells; SK-MEL-5 TRPM1 promoter luciferase, 24 h; inhibition, % at 12.5 µM; actives 0.83% (n = 330,000);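 active means mean inhibition across replicates of 60% or more, whatever share of single replicates reaches that level; inconclusive means some that reach 60%, reason not given; inactive means mean inhibition across replicates below 60%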
MITF act = activators of MITF-driven TRPM1 promoter activity in SK-MEL-5 cells; SK-MEL-5 TRPM1-promoter luciferase, 24 h; % of positive control, neutral wells = 0; activation, % at 12.5 µM; actives 0.75% (n = 300,000); AID 588334;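 active means mean activation of at least 80% with every replicate also reaching 80%; inconclusive means mean reaches 80% but some replicate falls short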;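 further: 0% = neutral control wells and 100% = parthenolide positive control wells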
Glyco luc inh = blocks N-linked glycosylation in D54 reporter cells. reporter increase, % at 12.5 µM. actives 0.23% (n = 360,000). D54 ERlucT glycosylation luciferase reporter, 24 h; percent of 100 nM tunicamycin response;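 active means mean luciferase reporter signal, scaled so untreated is 0 and the glycosylation-blocking control 100, at or above a set limit in every replicate; inconclusive means mean reaches the limit but not every replicate does; inactive means mean below the limit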;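 further: luciferase carries N-glycosylation sites so blocking glycosylation raises the light; 0% = median of neutral control wells and 100% = median of 100 nM tunicamycin wells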
Wnt bcat act = activators of Wnt/beta-catenin signaling. Wnt/beta-catenin reporter cell assay, activator, plate reader. activation, % at 9.35 µM. actives 1.2% (n = 300,000). AID 743398; in the data active means activation above about 30%, passing the limit was not always enough; inconclusive means no clear call, values can overlap the other calls;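 further: 0% = neutral control wells and 100% = positive control wells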
Numbers without * were called inactive; u = inconclusive; x = no result shown; ! = not confirmed by another sample.

SMILES	NSD2 inh	PfHsp90 yeast 2	TRPM1 prom inh	MITF act	Glyco luc inh	Wnt bcat act
CC(C)(C)c1ccc(Cn2c(=N)n(CC(O)c3ccco3)c3ccccc32)cc1 (stereo unspecified)	25	2	98*	-98	3	x
Nc1[nH]c(C(=O)c2ccccc2)c(-c2ccc3ccccc3c2)c1C(=O)NC1CC1	-1	x	x	x	x	4
O=C(Nc1ccccn1)c1cc2ccccc2o1	x	39	62*	-62	-22	x
Cc1cc(C)c(S(=O)(=O)/N=C2\C=C(Nc3ccc(C(=O)O)cc3)C(=O)c3ccccc32)c(C)c1	x	-8	78*	-80	-4	9
O=C(O)CCN1C(=O)/C(=C/c2cccc(OCc3ccc(F)cc3)c2)SC1=S	-2	x	x	x	x	x
Cc1ccc(NC(=O)CN(C)C(=O)C2CCC2)cc1	-2	x	-4	0	1	-4
N#Cc1ccc(OCCCN2CCC(C(O)(C3=CCCC3)c3ccccc3)CC2)cc1 (stereo unspecified)	x	x	x	x	x	-4
Clc1ccccc1CN(Cc1ccco1)Cc1nnnn1C1CCCC1	4	85*	6	-8	-8	-4
Cc1ccc(S(=O)(=O)N2CCN(C(=O)CCn3nc(C)c(C)c3C)CC2)cc1	3	1	5	-2	2	-3
CN1C2=N[C@H](c3ccccc3Br)CC(=O)N2/C(=C\c2ccccc2)[C@@H]1c1ccccc1	-1	x	x	x	x	x
Cc1ccccc1N1CCN(C(=O)CCn2nnc3ccccc32)CC1	1	x	x	x	x	x
O=C(CN1CCC(NC(=O)Cc2ccccc2)CC1)Nc1cccc2ccccc12	-1	-14	3	-1	0	-4
CCOc1ccc(C2Nc3ccc4ccccc4c3-c3c2c(=O)oc2ccccc32)cc1 (stereo unspecified)	-1	-38	29	-27	12	-1
O=C(O)c1ccc2c3n(nc2c1)-c1ccc(Cl)cc1CO3	x	x	x	x	x	36*
COc1ccc2[nH]cc(C(=O)CN3CC(C)CC(C)C3)c2c1 (stereo unspecified)	-2	2	5	-4	-3	-1
CC(=O)Nc1cccc(NC(=O)CSc2ncc(C(=O)Nc3ccccc3)c(=O)n2C)c1	1	-27	67*	-66	13	0
O=C(CN1C(=O)c2ccccc2S1(=O)=O)c1ccc(F)cc1	-1	-5	39	x	-21	-4
COc1ccccc1OCC(=O)Nc1ccc2c(c1)OCCO2	10	-58	-81	u	3	4
C=CC(n1cncn1)C(O)(c1ccccc1)c1ccccc1 (stereo unspecified)	x	105*	-14	10	1	1
c1ccc(-c2nnc(SCCC3OCCCO3)o2)cc1	0	-22	-10	11	-7	48*
Cc1cc(NS(=O)(=O)c2ccc(NC(=O)CSc3nnc(SCc4ccc(Cl)cc4)s3)cc2)nc(C)n1	2	x	x	x	x	x
COc1ccc(/C=C2\OC(=O)c3c(OC)cccc32)cc1OC	-2	1	-122	125*	1	x
Cc1cc(C(=O)N/N=C/c2ccc([N+](=O)[O-])s2)n[nH]1	-1	5	70*	x	7	14
COc1cccc(/C=N/Nc2ccc([N+](=O)[O-])cc2)c1O	-1	3	-97	104*	-6	40*
O=C(NC1CC1)c1ccc(NC(=O)C2CCCCC2)cc1	x	8	-8	11	2	2
SMILES	NSD2 inh	PfHsp90 yeast 2	TRPM1 prom inh	MITF act	Glyco luc inh	Wnt bcat act
COc1cccc(N/N=C/c2cccc(Br)c2O)c1	2	-7	-67	60	-5	35*
COC(=O)C1CCCN(C(=O)C(Cc2ccc3c(c2)OCO3)NC(C)=O)C1 (stereo unspecified)	-3	x	x	x	x	x
COCCNC(=O)CSc1nc2ccccc2c(=O)n1CCC(=O)N1CCN(c2ccccc2)CC1	-4	x	-9	10	3	-1
COCCn1c(C)cc(C(=O)COC(=O)c2ccc([N+](=O)[O-])o2)c1C	15	18	4	-1	-6	0
O=C1CSc2ccc(S(=O)(=O)N3CCN(c4ccccc4F)CC3)cc2N1	-1	-9	7	-11	-4	-3
Cn1c(SCC(=O)c2ccccc2)nnc1-c1ccco1	-4	-1	-23	30	0	40*
C/C(C=NNC(=O)c1cc(-c2ccc(Cl)cc2)n[nH]1)=C\c1ccccc1	1	x	x	x	x	x
O=C(N[C@@H](Cc1ccccc1)C(=O)CCl)OCc1ccccc1	x	-21	96*	-95	-11	-11
COc1cc(C=CC(=O)c2cc(OC)c(OC)c(OC)c2)cc(OC)c1OC	2	-3	67*	-69	-1	4
Cc1nnsc1C(=O)Nc1cc(Cl)ccc1Cl	-1	x	6	x	0	42*
Cc1ccc(NC2=C/C(=N\S(=O)(=O)c3cccs3)c3ccccc3C2=O)c(C)c1	x	7	105*	-105	-23	x
Cc1ccc(CSc2nc3ccsc3c(=O)n2Cc2ccccn2)cc1	-1	78*	9	-7	-5	-3
COc1cc(C(=O)N/N=C(\c2ccccc2)c2ccccn2)cc(OC)c1OC	0	-13	78*	-76	-13	-3
Cc1cc2c(C)nc(-c3ccccc3)nc2o1	-24	19	-75	77	-2	49*
N/C(=N\OC(=O)c1ccccc1)C(Cc1ccccc1)C(=O)NOC(=O)c1ccccc1 (stereo unspecified)	-1	x	62*	-60	11	2
Cc1cccc(CCNC(=O)c2cc(S(=O)(=O)N3CCCCC3)c[nH]2)c1	x	17	x	x	-4	-3
CN(Cc1ccccc1)C(=O)COC(=O)c1cc2ccccc2oc1=O	-1	32	3	-1	-1	-6
O=C(Nc1nc(-c2ccccn2)cs1)c1ccccc1-n1cnnn1	-2	-45	65*	-64	-11	-1
COc1cc(C(=O)O/N=C2\C=CC(=O)C(C)=C2)cc(OC)c1OC	0	12	29	x	-2	61*
Cc1c(C(=S)Nc2ccccc2)cnn1-c1ccc([N+](=O)[O-])cc1	5	16	-12	14	0	x
Cc1cc(Cl)ccc1C(=O)C1CCCN(C(=O)c2cncs2)C1 (stereo unspecified)	31	96*	-2	3	-3	0
COc1cccc(NC(=O)Nc2ccc3c(c2)OCO3)c1	-4	-20	-64	67	-7	40*
O=C(Oc1c(CN2CCOCC2)cc(Cl)c2cccnc12)c1ccccc1	0	6	64*	-64	-8	-2
Cc1ccnc(NC(=O)CCCOc2cc(=O)n(C)c3ccccc23)c1	x	x	5	-6	26*!	-1
CCOc1ccc(-n2c(-c3ccc(OC)cc3)c[n+]3c2CCCCC3)cc1	-2	-7	77*	-74	-1	1
Cc1c(C)c2cccnc2c2ncccc12	5	124*	83*	-83	-11	x
O=C(OCc1csc(-c2ccccc2)n1)c1cccs1	0	-10	-31	x	3	-2
